About 360 (0.41%) of roughly 87,000 compounds were called active. The sample holds actives, similar compounds and a random draw of the others, so the mix is not that of the screen. Cut-off read from the data, not from the text of the source: active = cytotoxicity above about 50%; inactive = the rest.
Assay: cytotoxicity in HT1080 fibrosarcoma cells, cell-based, fluorescence readout (AID 620);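 note: cells exposed to compound overnight then 4 h with Alamar Blue; 0% = vehicle DMSO and 100% = killing control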
Conditions: HT1080 viability, at 10 µM, stronger effect = higher value

Structure (SMILES)	cytotoxicity
O=S(=O)(Nc1nnc(-c2ccccc2)s1)c1ccc(Cl)cc1	5.7% (inactive)
Cc1ccc2c(c1)c1c3n2CCN(C(=O)C2CC2)C3CCC1 (configuration not stated)	-15.3% (inactive)
CCCOc1ccc2nc(NC(=O)OC)[nH]c2c1	64.1% (active)
CSc1nc2ccccc2n1C(=O)Oc1ccccc1	13.7% (inactive)
CN(C)CC(C(=O)c1ccccc1)c1ccccc1 (configuration not stated)	57.7% (active)
O=C(Nc1ccc(N2CCN(C(=O)c3ccco3)CC2)c(Cl)c1)c1cc2ccccc2o1	81.6% (active)
COC(=O)c1ccccc1NC1=C/C(=N\S(=O)(=O)c2cccs2)c2ccccc2C1=O	-53% (inactive)
CCCCS(=O)(=O)/C=C\C=C/S(=O)(=O)CCCC	94% (active)
CCOC(=O)c1ccc(NC(=O)CN2CCc3ccccc3C2)cc1	-3.7% (inactive)
CN(C)CCNS(=O)(=O)c1ccc(Cl)cc1	-7.5% (inactive)
CC(C)Nc1oc(Cc2cccc3ccccc23)nc1C#N	4.7% (inactive)
COC(=O)CNC(=O)[C@@]1(C)C=C[C@@H](Cc2ccccc2)N1C(C)=O	-25% (inactive)
COc1ccccc1-c1nnc(Nc2nc3c(OC)cccc3s2)o1	51.8% (active)
CCCCCCCC(=O)OCC(O)CO (configuration not stated)	-0.9% (inactive)
O=C(c1ccco1)N1c2ccccc2Sc2ccccc21	0.2% (inactive)
CCN(CC)c1ccc(-c2nn3c(-c4cccnc4)nnc3s2)cc1	2.9% (inactive)
COc1ccc2nc(NC(=O)c3cccc(OCc4c(C)noc4C)c3)sc2c1	57.3% (active)
COc1ccccc1NS(=O)(=O)c1cccs1	8.9% (inactive)
COc1ccc(-n2cnc3cc(NCc4cccs4)ccc32)cc1	1.1% (inactive)
Cc1ccc(C)c(N2CCN(C(=O)c3ccc(CS(=O)(=O)c4ccccc4C)o3)CC2)c1	34% (inactive)
O=C(CN1CCCC1)N1c2ccccc2Sc2ccc(C(F)(F)F)cc21	-7.9% (inactive)
CC1=C(C(=O)OCc2ccccc2)C(c2ccco2)C2=C(CC(C)(C)CC2=O)N1 (configuration not stated)	-6.1% (inactive)
Cc1cccc(NS(=O)(=O)c2cc(C(=O)N3CCN(C)CC3)ccc2C)c1	-3.1% (inactive)
N#CCCCSc1nnc(-c2ccccn2)o1	0.3% (inactive)
CC1(C)CC(=O)C=C(NCCN2CCN(C(=O)Nc3ccc(Cl)cc3)CC2)C1	-6.1% (inactive)

Structure (SMILES)	cytotoxicity
COC(=O)Nc1ccc(S(=O)(=O)N2CCCc3ccccc32)cc1	53% (active)
COCCNC(=O)c1cc2c(=O)n3cccc(C)c3nc2n(Cc2ccncc2)c1=N	17.6% (inactive)
CC(=O)Nc1cc(-c2ccc(Cl)cc2)nn1-c1ccccc1	1.4% (inactive)
COC(=O)C1=C(C)C(c2ccc(OC)cc2OC)NC(=O)N1 (configuration not stated)	2.9% (inactive)
Cc1cccc(C)c1NC(=O)CSc1nc(-c2ccco2)cc(C(F)(F)F)n1	3.3% (inactive)
CCCCOc1ccccc1C1CC(=O)NC2=C1C(=O)CCC2 (configuration not stated)	56% (active)
O=C(NCc1cccs1)C1CCN(c2ccc(S(=O)(=O)N3CCOCC3)cc2Cl)CC1	67.8% (active)
Cc1ccc2[nH]c(=O)c(-c3nc4cc(C)ccn4c3NCc3ccco3)cc2c1	-1.5% (inactive)
CC(/C=N/NC(=O)c1ccc(Br)cc1)=C\c1ccccc1	-15.4% (inactive)
Cc1nn(C)c(C)c1NC(=O)c1ccnn1C	-16.7% (inactive)
Cn1c(=O)c2c(-c3ccccc3)n(-c3ccccc3O)cc2n(C)c1=O	35.8% (inactive)
O=C(O)CSc1cccc2cccc(C(=O)O)c12	3.5% (inactive)
CC(C)c1ccc(C(=O)CSc2ncn[nH]2)cc1	-3.4% (inactive)
CCn1c(CC(=O)Nc2ccc(C)c(Cl)c2)nnc1SCC(=O)Nc1nc(C)cs1	-12.9% (inactive)
CC(C)N(c1ccccc1)c1ccc(NC(=O)C2CCCO2)cc1 (configuration not stated)	-3.8% (inactive)
COc1ccc(-c2cn3cc(C)ccc3n2)cc1OC	23% (inactive)
Cc1cc(C)c2c(N)c(C(=O)NCc3ccco3)sc2n1	10.7% (inactive)
Fc1ccc(C2C3=C(Nc4ncnn42)c2ccccc2OC3c2ccncc2)cc1 (configuration not stated)	14.5% (inactive)
O=C1CC(c2cccs2)c2cc3c(cc2N1)OCO3 (configuration not stated)	13.7% (inactive)
CCc1cccc(CC)c1NC(=O)CN1CC(C)SC1=NC1CCCCC1 (configuration not stated)	-4.4% (inactive)
CC(C)Cn1c(=O)c2c(c3ccccc31)OC(C)C(=O)N2 (configuration not stated)	-0.6% (inactive)
Cc1cc(C(=O)NCCCN2CCOCC2)n(-c2ccccc2)n1	-1.5% (inactive)
Cc1ccc(Nc2nc(N3CCOCC3)c3ccccc3n2)cc1	-0.4% (inactive)
c1ccc(-c2nnc3sc(-c4cc5ccccc5o4)nn23)cc1	-3.1% (inactive)
Nc1c(C(=O)NCc2ccccc2)nnn1Cc1ccc(F)cc1	1.7% (inactive)

Structure (SMILES)	cytotoxicity
Cc1nc(NC(C)C)c2oc3ccccc3c2n1	-2.5% (inactive)
CCn1c(-c2ccco2)nc2ccccc21	6.1% (inactive)
C[N+]1(CC(=O)Nc2ccc(F)cc2)CCN(C(=O)c2ccco2)CC1	15.7% (inactive)
O=C(Nc1ccc(N2CCCC2)c(Cl)c1)c1ccc(Br)o1	12.7% (inactive)
Cc1csc(NC(=O)c2cc3c(s2)CCCCC3)n1	-7.3% (inactive)
COC(=O)c1ccc2c(c1)C(C)(C)C(/C=C/c1ccc(OC)c(OC)c1OC)=[N+]2C	64.8% (active)
c1ccc(Nc2ccccn2)cc1	-6.8% (inactive)
Fc1ccc(N2CCN(c3nc(-c4ccco4)cc(C(F)(F)F)n3)CC2)cc1	-8.6% (inactive)
Cc1nc2ccccc2n1-c1nc(-c2ccco2)cc(C(F)(F)F)n1	65.2% (active)
COC(=O)Nc1cc(C)nc2ccccc12	-9.1% (inactive)
CCOc1ccccc1C(=O)N1CCN(c2cccc(Cl)c2)CC1	50.8% (active)
CCNc1nc(NCC)nc(N2CC(=O)N(CC(=O)OCC)C2=N)n1	4.9% (inactive)
CC1(C)Cc2nc3sc4c(=O)n(CC(=O)NCc5ccco5)cnc4c3cc2CO1	15.9% (inactive)
CCN1C(=C2C(=O)c3ccccc3C2=O)C=Cc2ccccc21	12.1% (inactive)
CCOC(=O)Nc1cccc(Nc2ccccc2)c1	-3.2% (inactive)
CCOc1cc(S(=O)(=O)N2CC=C(c3ccc(F)cc3)CC2)c(OCC)cc1-n1cnnn1	52.5% (active)
CC(=O)NC1C(=O)N(C)c2ccc(Br)cc21 (configuration not stated)	-16.4% (inactive)
CCSc1nnc(NC(=O)CSc2nccn2-c2cccc(C)c2C)s1	-8.3% (inactive)
COc1cc(C2=NOC(C(=O)NCc3cccs3)C2)cc(OC)c1OC (configuration not stated)	58.1% (active)
COc1ccc(CNC(=O)C2CC(c3ccc(F)cc3)=NO2)cc1 (configuration not stated)	3.2% (inactive)
CCCSc1nnc(Sc2nnnn2-c2ccccc2)s1	60% (active)
COc1ccc(C2=NOC(C(=O)NCc3ccco3)C2)cc1 (configuration not stated)	6% (inactive)
Nc1ccc(C(=O)n2c3ccccc3c3ccccc32)cc1	52.6% (active)
COc1cccc(C(=O)Nc2ccc(F)cc2F)c1	-7.7% (inactive)
Cc1ccc(SC(C)C(=O)Nc2ccncc2)cc1 (configuration not stated)	-1.4% (inactive)

Structure (SMILES)	cytotoxicity
COc1ccc(OCCCC(=O)Nc2nncs2)cc1	8.3% (inactive)
COC(=O)c1cc2ccsc2n1CC(=O)N(C)c1ccccc1	-3.5% (inactive)
CCCOc1c(OC)cccc1C1CC(=O)Nc2cc3c(cc21)OCCO3 (configuration not stated)	-3.5% (inactive)
COc1cccc(-c2ccc(=O)n(CC(=O)NCCN3CCOCC3)n2)c1	-0.6% (inactive)
c1ccc2sc(-c3ccc4c(c3)OCO4)nc2c1	0.6% (inactive)
COc1cccc(C2c3c(-c4cc(Cl)c(C)cc4O)n[nH]c3C(=O)N2Cc2cccnc2)c1 (configuration not stated)	-4.8% (inactive)
Fc1ccc2[nH]c3c(N4CCN(c5ccccc5)CC4)ncnc3c2c1	-4.2% (inactive)
Nc1c(C(=O)NCc2ccc3c(c2)OCO3)c2nc3ccccc3nc2n1CCCN1CCOCC1	52.9% (active)
COc1ccc(N2CCN(C(=O)CN(Cc3ccc(Cl)cc3)S(C)(=O)=O)CC2)cc1	-6.4% (inactive)
N=c1n(CCOc2ccccc2)c2ccccc2n1CCN1CCOCC1	6.2% (inactive)
Cc1ccc(NC(=O)CSc2nc(-c3ccco3)cc(C(F)(F)F)n2)cc1C	-8.6% (inactive)
Nc1nonc1C(=O)NCCNCc1ccccc1OCc1ccccc1F	0.5% (inactive)
COc1ccccc1N1CCN(C(=O)c2ccc(Cl)c(S(=O)(=O)NCc3ccco3)c2)CC1	56.3% (active)
CSCCOC(=O)c1[nH]c2c(c1C)C(=O)CC(c1ccco1)C2 (configuration not stated)	62.4% (active)
CCOc1ccc2nc3sc(C(=O)N4CCN(C)CC4)c(N)c3cc2c1	-19.5% (inactive)
CCOC(=O)c1[nH]c(C)c(C(=O)Nc2cccc(Cl)c2C)c1C	33.8% (inactive)
Cc1cc(NCCCn2ccnc2)n2ncc(-c3ccccc3)c2n1	-5.3% (inactive)
CC(C(=O)Oc1ccc2c(c1)OCO2)N1C(=O)c2ccccc2C1=O (configuration not stated)	3.4% (inactive)
COc1cc(OC)cc(-n2nnnc2SCC(=O)N2CCCC2)c1	-5.2% (inactive)
CCCCOc1ccc(CSc2nncn2N)cc1	0.8% (inactive)
CCOC(=O)CCP(=O)(O)C(C)(O)c1ccccc1 (configuration not stated)	-7.3% (inactive)
CCNc1ccc(S(=O)(=O)C(F)(F)F)cc1NC(=O)C12CCC(CC1)C2	0.9% (inactive)
